The results in this text go back to PubChem BioAssay (NCATS).

The nature of test [1]: Cell Viability - BJ (AID 421; calls by dose curve;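 further: potency means the concentration at half of the fitted maximal effect; cells exposed to compound for 40 hours at 37 °C before readout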). Conditions: BJ fibroblast viability, qHTS. The gist of the method: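 Quantitative HTS: ATP depletion in BJ cells after 40 hr compound exposure in complete culture medium, detected with CellTiter-Glo; AC50 from standard Hill fits.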
(In general: qHTS replaces the single test concentration by a dilution series.)

The nature of test [2]: Cell Viability - Jurkat (AID 426;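 active means dose-dependent loss of cell ATP signal giving a full or clear fitted curve, ranked by lower potency value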; further: potency means the concentration at half of the fitted maximal effect). The conditions noted are these: qHTS. The gist of the method: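 qHTS, 1536-well; Jurkat E6-1, 5000 cells/well, complete medium; cpd 40 hr, 37 °C; CellTiter-Glo 20 min RT; luminescence. AC50 by Hill fit.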
Test [3] in a line: Cell Viability - Hek293 (AID 427;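 active means compounds whose dose-response curve shows a full or clear partial loss of cell viability, called from curve shape rather than a numeric limit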;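 further: potency means the concentration at half of the fitted maximal effect; cells exposed to compound for 40 hours at 37 °C before reading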). The conditions noted are these: qHTS. The gist of the method: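 AC50 values derive from Hill-modelled concentration-response of ATP-based luminescence, normalized between DMSO-only and 100 uM tamoxifen controls. Cells were exposed in complete culture medium for 40 hr at 37 °C before detection.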
The nature of test [4]: Cell Viability - HepG2 (AID 433; calls by dose curve;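 further: potency means the concentration at half of the fitted maximal effect; potency for ATP loss meaning cytotoxicity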). Conditions: qHTS. In outline:
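HepG2 hepatocellular carcinoma cells (1500/well) were treated with compounds for 40 h at 37 °C in complete medium; intracellular ATP was read by CellTiter-Glo luminescence. Data were normalized to DMSO and 100 uM tamoxifen, and AC50 came from Hill fits.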

The nature of test [5]: Cell Viability - MRC5 (AID 434; calls by dose curve;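 further: potency means the concentration at half of the fitted maximal effect; potency reflects cytotoxicity seen as loss of intracellular ATP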). Conditions: MRC5 lung fibroblast viability, qHTS. The gist of the method: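 MRC5 normal human lung fibroblasts, 1500 cells/well, exposed to compound for 40 hr at 37 C. Cellular ATP was read by CellTiter-Glo luminescence; data normalized to DMSO and 100 uM tamoxifen, with AC50 from Hill fits.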
Test [6] in a line: Cell Viability - SK-N-SH (AID 435; calls by dose curve;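 further: potency means the concentration at half of the fitted maximal effect; compound exposure lasted 40 h at 37 °C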). The conditions noted are these: SK-N-SH neuroblastoma cell viability qHTS. In outline: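 SK-N-SH human neuroblastoma cells (1500/well) were exposed to compounds in complete medium for 40 h at 37 °C, and intracellular ATP was then measured by CellTiter-Glo luminescence. AC50 was taken from Hill fits, normalized to DMSO and 100 uM tamoxifen.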

In test [7] the target is Mitogen-activated protein kinase 10 (Mus musculus) (UniProt Q61831). Description: JNK3 AlphaScreen Assay (AID 530; active means well fitted curve in either direction with a large enough effect, not every such curve was filed as active;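 further: kinase came from lysate of stimulated human HepG2 cells; signal reports phosphorylation of biotinylated GST-cJun 1-79 at Ser73 with 10 µM ATP; on the % scale 0 is the no-effect control and ±100 the full control effect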). The conditions noted are these: JNK3 lysate, c-Jun phosphorylation; series mostly up to 57.1 µM. In outline:
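Pre-activated (IL-1β/TNFα) JNK3 in HepG2 lysates phosphorylates biotin-GST-cJun(1-79), 10 uM ATP; anti-phospho-cJun(Ser73) AlphaScreen read at room temperature, pH 7.6 Tris buffer. Compounds pre-incubated 15 min as titrations.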
(Bead proximity is the source of the signal in Alpha formats.)

A short description of test [8]: Cell Viability - N2a (AID 540).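 Further: plate controls were DMSO alone for no effect and tamoxifen control for full effect; nearly all actives have a fitted effect of over 45% in size.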 Conditions: N2a mouse neuroblastoma cell viability; activity change, negative = cytotoxicity: at 92.2 µM (top of the series). In outline: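 Luminescent ATP signal (CellTiter-Glo, 20 min at room temperature) served as the viability read-out after N2a cells were treated with compounds for 40 hours at 37 °C. Concentration-response data were fitted to the Hill equation for AC50.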

The nature of test [9]: Cell Viability - NIH 3T3 (AID 541).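 Further: plate controls were DMSO alone for no effect and tamoxifen positive control for full effect; nearly all actives have a fitted effect of over 25% in size.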 The conditions noted are these: NIH 3T3 cell viability, qHTS; activity change, negative = cytotoxicity: at 92.2 µM (top of the series). The gist of the method: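 Luminescent ATP signal (CellTiter-Glo) served as the viability read-out after NIH 3T3 cells were exposed to compounds over a concentration range for 40 hr at 37 °C. Hill-equation modelling of concentration-response data gave AC50.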

A short description of test [10]: Cell Viability - H-4-II-E (AID 543). Further: on the % scale 0 is the no-effect control and ±100 the full control effect; nearly all actives have a fitted effect of over 35% in size. The conditions noted are these: H-4-II-E rat hepatoma viability; series mostly up to 92.2 µM. The gist of the method:
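Luminescent ATP signal (CellTiter-Glo) served as the viability read-out, with cytotoxicity seen as a concentration-dependent ATP drop. Cells were treated for 40 hours in complete medium. AC50 values derive from Hill-equation modelling.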

Test [11] in a line: Cell Viability - SH-SY5Y (AID 544). Further: nearly all actives have a fitted effect of over 55% in size. Conditions: SH-SY5Y neuroblastoma cell viability; viability change, negative = cytotoxic: at 92.2 µM (top of the series). The gist of the method:
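Luminescent ATP read-out (CellTiter-Glo) measures loss of viable SH-SY5Y neuroblastoma cells after 40 hr compound exposure at 37 °C. AC50 values derive from standard Hill modelling of qHTS concentration-response data.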

A short description of test [12]: Cell Viability - Renal Proximal Tubule (AID 545). Further: nearly all actives have a fitted effect of over 40% in size. Conditions: renal proximal tubule cells viability, primary cells of rat origin; series mostly up to 91.7 µM. In outline: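 Primary rat renal proximal tubule cells (1000/well) were treated with compounds for 40 hr at 37 °C in complete medium. Intracellular ATP was measured by CellTiter-Glo luminescence, and AC50 values came from Hill-equation fits of concentration-response data.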

A short description of test [13]: Cell Viability - Mesenchymal (AID 546).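 Further: cells exposed to compound for 40 hours before reading.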 Conditions: mesenchymal cells viability, qHTS; series mostly up to 91.7 µM. In outline: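 Human kidney mesenchymal cells from normal renal glomeruli, 1000 cells/well, rested 5 hr at 37 °C, then treated 40 hr at 37 °C in complete medium. Cellular ATP read by CellTiter-Glo luminescence; AC50 from Hill-equation fits.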
The nature of test [14]: Cellular Toxicity (caspase-3) HepG2 (AID 654).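 Further: cells exposed to compound for 16 hours before reading; 0% = DMSO alone and 100% = caspase signal from 100 µM tamoxifen.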 The conditions noted are these: HepG2 caspase-3 activation, luminescence; series mostly up to 92.2 µM. The gist of the method:
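Cells plated 5 hr at 37 °C, compound added, incubated 16 hr at 37 °C. Caspase-Glo 3/7 reagent followed, 20 min at room temperature, then luminescence read. Activation scored as signal increase; AC50 from Hill fit.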

The nature of test [15]: Cellular Toxicity (caspase-3) Jurkat (AID 655).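 Further: cells exposed to compound for 16 h at 37 °C before reading.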 Further: potency means the concentration at half of the fitted maximal effect. The conditions noted are these: Jurkat caspase-3 activation, luminescence; caspase-3 activation: at 92.2 µM (top of the series), DMSO = 0%, tamoxifen = 100%. In outline:
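Jurkat cells (5000/well) in complete medium were treated with compounds for 16 hr at 37 °C, then Caspase-Glo 3/7 luminescence was read after 20 min at room temperature. Data normalized to DMSO (basal) and 100 uM tamoxifen (100%); AC50 from Hill fit.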

The nature of test [16]: Cellular Toxicity (caspase-3) HUV-EC-C (AID 656). Conditions: HUV-EC-C cells, caspase-3 activation (apoptosis), vehicle = 0, 100 µM tamoxifen = 100%; series mostly up to 92.2 µM. The gist of the method: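 HUV-EC-C endothelial cells, 1000/well, were pre-incubated 5 hr at 37°C, then exposed to compounds for 16 hr at 37°C. Caspase-Glo 3/7 luminescence was read after 20 min at room temperature. AC50 came from Hill fits, normalized to DMSO and 100 uM tamoxifen.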

The nature of test [17]: Cellular Toxicity (caspase-3) SHSY5Y (AID 657). The conditions noted are these: SH-SY5Y caspase-3 activation, DMSO zero, 10 µM staurosporine = 100%; series mostly up to 91.7 µM. In outline:
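SH-SY5Y human neuroblastoma cells (1500/well) were treated with compounds for 16 h at 37 °C, then Caspase-Glo 3/7 luminescence was read after 1 h at room temperature. Data normalized to DMSO and 10 uM staurosporine; AC50 from Hill fits.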

The nature of test [18]: Cellular Toxicity (caspase-3) MRC-5 (AID 659). Conditions: MRC-5 cells, luminescence, normalized: DMSO 0%, 10 µM staurosporine 100%; series mostly up to 91.7 µM. The gist of the method:
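MRC-5 human normal lung fibroblasts, 1500 cells/well, treated 16 h at 37 °C in complete medium. Caspase 3/7 measured by Caspase-Glo luminescence after 1 h at room temperature. Normalized to DMSO and 10 uM staurosporine; AC50 from Hill fit.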

Test [19] in a line: Cellular Toxicity (caspase-3) BJ (AID 658). Conditions: BJ fibroblasts, luminescence, normalized: DMSO 0%, staurosporine 100%; series mostly up to 91.7 µM. The gist of the method: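 BJ human foreskin fibroblasts, 1000 cells/well, treated 16 hours at 37 °C in complete medium; caspase 3/7 activity by Caspase-Glo luminescence after 1 hr at room temperature. Normalized to DMSO and 10 uM staurosporine; AC50 from Hill fits.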

Test [20] can be described thus: Cell Viability - HUV-EC-C (AID 542). Further: on the % scale 0 is the no-effect control and ±100 the full control effect; nearly all actives have a fitted effect of over 35% in size. Conditions: HUV-EC-C endothelial cell viability, qHTS; series mostly up to 92.2 µM. In outline:
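qHTS cytotoxicity: HUV-EC-C, 1000 cells/well, 5 hr settle, compound 40 hr 37 °C, CellTiter-Glo, luminescence. AC50 via Hill equation.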

Structures are written as SMILES. A number with no mark means an inactive call. Inconclusive results are not listed. Calls of active or inactive are those of the source. Unless noted, the call rests on the fitted dose curve; in most records, active means well fitted curve in the direction sought with a large enough effect; inconclusive means small, poorly fitted or top-dose-only effect, or another doubt; inactive means no such curve, though single readings can be large; an effect the other way counts as inactive or inconclusive.

For the compound `CN(C)c1cccc(O)c1`, the Potency in test [1], in [2], in [3], in test [4], in [5] and in test [6] was over 92 µM throughout. For the same compound, the result in test [7], in test [16], in [17] and in [18] was inactive. For the same compound, the activity change, negative = cytotoxicity in test [8] was -1.51%. Moreover, the Potency entry in test [9], in [10], in test [11], in test [12], in [13] and in test [14] was “inactive” each time. Moreover, the caspase-3 activation in test [15] is -0.572%.

`N#CC1(O)CCCCC1`: the Potency in [1], in test [2], in test [3], in [4], in [5] and in test [6] was over 92 µM throughout. For the same compound, the call in [7], in [16], in test [17], in [19] and in test [18] was inactive. For the same compound, the activity change, negative = cytotoxicity in test [8] is 14.1%. The Potency result in [9], in [10], in test [11], in [12], in test [13] and in [14] was “inactive” in each case. The caspase-3 activation in [15] was 1.9%.

As to `O=C(O)CCSSCCC(=O)O`, the Potency in test [1], in test [2], in test [3], in test [4], in test [5] and in [6] was over 92 µM throughout. Also, the compound was classed as inactive in test [7], in test [16], in test [17], in [19] and in [18]. For the same compound, in test [8], the activity change, negative = cytotoxicity was 1.39%. For the same compound, the Potency result in test [9], in test [20], in [10], in [11], in test [13] and in test [14] was “inactive” throughout. The caspase-3 activation in [15] is 0.0924%.

Take `Cc1c(N)cccc1N`: the Potency in test [1], in test [2], in [3], in test [4], in test [5] and in [6] was over 92 µM throughout. In addition, the result in [7], in test [16], in test [17], in test [19] and in test [18] was inactive. Also, the activity change, negative = cytotoxicity in [8] was -3.84%. Besides, the Potency result in test [9], in test [20], in test [10], in [11] and in [13] was “inactive” each time. Further, the caspase-3 activation in test [15] is -0.535%.

Turning to `Cc1ccc([N+](=O)[O-])c(N)c1`, the Potency in test [1], in test [2], in [3], in test [4], in [5] and in test [6] was over 92 µM each time. For the same compound, the compound was classed as inactive in [7], in test [16], in test [17], in test [19] and in [18]. Further, the activity change, negative = cytotoxicity in test [8] is -4.55%. Also, the Potency entry in test [9], in [10], in [11], in [12] and in test [13] was “inactive” each time. Further, the caspase-3 activation in [15] is 1.25%.

For the compound `O=Nc1ccc(NO)cc1`, the Potency in test [1] is over 92 µM; in [2], 51.1 µM (active); in test [3], over 92 µM; in [4], over 92 µM; in test [5], over 92 µM; in test [6], over 92 µM. In addition, in [15], the Potency was 31.6 µM (active). The result in [7], in test [16], in test [17], in test [19] and in test [18] was inactive. In test [8], the activity change, negative = cytotoxicity was 16.3%. Moreover, the Potency entry in test [9], in test [20], in test [10], in test [13] and in test [14] was “inactive” each time. For the same compound, in test [11], the viability change, negative = cytotoxic is -93.1% (active).
